High-throughput results deposited in PubChem BioAssay by Sanford-Burnham Center for Chemical Genomics.
Rows were chosen to be rich in hits. Some 6.3% of all compounds tested hit in one or more screens of this group.
MPTP inh: inhibitors of mitochondrial permeability transition pore; hit rate 1.4% among 360,000; isolated mouse mitochondria, Ca2+ swelling absorbance, 30 min; inhibition, % at 10 µM;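 active = inhibition of 50% or more, scaled per plate between neutral and stimulator controls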;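 also: 0% = DMSO wells given calcium and 100% = 1 mM EGTA wells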
tim10-1 inh: growth inhibitors of tim10-1 mutant yeast | AID 463190 | inhibition, % at 20 µM | S. cerevisiae tim10-1 ts strain growth, BacTiter-Glo, 24 h | hit rate 2.2% among 330,000;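 active = inhibition of at least 40%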;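 also: mutant grown at 25 °C; 0% = DMSO wells with yeast and 100% = wells holding no yeast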
Mdm2-MdmX inh: human Mdm2/MdmX binding inhibition. O15151+Q00987. SaOS-2 split-luciferase Mdm2/MdmX complementation, luminescence. hit rate 3% among 330,000. AID 485346. inhibition, % at 8 µM;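 active = inhibition of at least 50% at 8 µM in the primary screen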
Target sequence (O15151 whole entry, looked up): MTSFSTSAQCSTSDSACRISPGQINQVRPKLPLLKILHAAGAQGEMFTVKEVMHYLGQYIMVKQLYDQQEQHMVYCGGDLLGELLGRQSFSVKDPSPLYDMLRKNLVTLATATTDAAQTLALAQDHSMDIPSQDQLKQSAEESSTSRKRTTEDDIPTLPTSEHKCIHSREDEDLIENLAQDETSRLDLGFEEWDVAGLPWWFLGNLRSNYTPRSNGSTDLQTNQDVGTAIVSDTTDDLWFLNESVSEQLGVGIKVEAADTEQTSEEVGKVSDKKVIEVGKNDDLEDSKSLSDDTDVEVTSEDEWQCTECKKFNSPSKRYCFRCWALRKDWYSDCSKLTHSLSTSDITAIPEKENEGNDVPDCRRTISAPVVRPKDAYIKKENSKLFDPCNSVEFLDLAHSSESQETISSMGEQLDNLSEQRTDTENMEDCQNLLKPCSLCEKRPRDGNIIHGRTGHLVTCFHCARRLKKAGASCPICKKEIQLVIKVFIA
Target sequence (Q00987 whole entry, looked up): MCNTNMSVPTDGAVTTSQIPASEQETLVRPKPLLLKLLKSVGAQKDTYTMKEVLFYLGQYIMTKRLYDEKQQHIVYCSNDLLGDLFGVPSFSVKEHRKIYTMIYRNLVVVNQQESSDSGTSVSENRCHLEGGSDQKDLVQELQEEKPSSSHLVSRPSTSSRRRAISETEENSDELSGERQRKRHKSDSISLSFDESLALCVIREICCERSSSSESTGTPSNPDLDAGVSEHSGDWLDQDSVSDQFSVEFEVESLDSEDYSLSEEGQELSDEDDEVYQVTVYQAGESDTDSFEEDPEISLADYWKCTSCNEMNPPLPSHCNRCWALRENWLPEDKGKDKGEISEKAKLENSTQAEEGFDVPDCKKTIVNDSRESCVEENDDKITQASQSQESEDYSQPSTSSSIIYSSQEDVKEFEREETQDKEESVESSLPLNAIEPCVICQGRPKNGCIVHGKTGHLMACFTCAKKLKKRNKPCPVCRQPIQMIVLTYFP
TIM10 inh: TIM10 yeast growth inhibition. inhibition, % at 10 µM. hit rate 1.4% among 330,000. S. cerevisiae TIM10 strain growth, BacTiter-Glo luminescence, 24 h. AID 463195;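 active = inhibition of 40% or more at the single tested concentration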;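 also: wild-type TIM10 isogenic control strain grown at permissive 25 °C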
tim23-1 inh: tim23-1 yeast growth inhibition; S. cerevisiae tim23-1 growth, BacTiter-Glo luminescence, 24 h; inhibition, % at 20 µM; hit rate 1.3% among 330,000; AID 463212;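 active = growth inhibition of the mutant yeast at or above 50%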;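 also: temperature-sensitive mutant grown at 25 °C; plate controls were DMSO-treated mutant yeast for no effect and medium wells lacking yeast for full effect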
Rh123 counter: Rhodamine 123 counter-screen of mitochondrial pore hits; shares compounds with MPTP inh; inhibition, % at 10 µM; hit rate 78% among 5,000; isolated mitochondria, membrane potential, Rhodamine 123 fluorescence; AID 624504; in the data active = inhibition above about 22%;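 also: 0% = DMSO vehicle and 100% = positive control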
MPTP abs DR: dose response confirmation of mitochondrial permeability transition pore inhibitors. shares compounds with MPTP inh. isolated mitochondria swelling, absorbance. IC50, µM. hit rate 58% among 780. AID 651561; in the data active = IC50 below about 20 µM
MPTP cs DR: counter-screen for mitochondrial permeability transition pore inhibitors, dose response; shares compounds with MPTP inh; isolated mitochondria counterscreen, fluorescence read-out; IC50, µM; hit rate 49% among 780; in the data active = IC50 below about 80 µM
* hit, by the source's call; i = inactive; . = no result shown.

SMILES	MPTP inh	tim10-1 inh	Mdm2-MdmX inh	TIM10 inh	tim23-1 inh	Rh123 counter	others
COc1ccccc1C(=O)Nc1nnc([C@@H]2C[C@H](O)[C@@H](CO)O2)s1	-0.8	.	.	.	.	.
COc1cccc(C(NC(C)=O)c2nc(-c3ccccc3C)cs2)c1 (configuration not stated)	0.5	.	.	.	.	.
O=C1CC(N2CCN(S(=O)(=O)c3ccccc3F)CC2)C(=O)N1c1ccccc1F (configuration not stated)	-0.5	.	.	.	.	.
COc1ccc(-c2nc(CN3CCN(c4ncnc5ccccc45)CC3)c(C)o2)c(OC)c1	66.1*	23.8	32.7	22.5	23.8	28.6*
Cc1nc(NCCc2ccc(S(N)(=O)=O)cc2)c2c3c(sc2n1)CCC3	1.3	4.8	2.5	9.4	-5.8	.
c1ccc(COc2ccc(CNCc3cccs3)cc2)cc1	95.5*	-21.4	-2.0	20.2	-28.3	-1.4	MPTP abs DR=6.43*;MPTP cs DR=31.4*
CC(C)(C)C(=O)NC(=S)NNC(=O)c1ccc(Cl)cc1Cl	75.6*	-39.8	15.9	-40.7	-5.5	-4.8
c1ccc(Cn2ccc(-c3cnc(-c4ccccc4)s3)n2)cc1	0.1	19.4	-131.9	14.3	47.5	.
O=C1c2c(Cl)c(Cl)c(Cl)c(Cl)c2C(=O)N1c1nccs1	-1.4	.	.	.	.	.
Cc1nc2ccccn2c1-c1ccnn1S(=O)(=O)c1ccc(F)cc1	78.6*	-2.1	36.1	10.6	21.4	48.3*
CC(C)[C@H](NC(=O)OC(C)(C)C)c1nnc(SCC(=O)Nc2ccc(Br)cc2)o1	82.2*	12.7	6.5	13.4	10.8	53.4*
CCc1ccc(/C=C\C(=O)N2CCc3ccccc3C2)cc1	60.7*	13.6	3.8	-4.0	19.7	36.4*
Cc1c(C(=O)N2CCCCC2)oc2ccc(S(=O)(=O)N3CC(C)CC(C)C3)cc12 (configuration not stated)	83.3*	0.6	37.9	-4.6	23.6	43.8*
O=C(Nc1ccc2c(c1)OCO2)NC1(C(F)(F)F)Oc2ccccc2O1	55.1*	17.8	-5.9	13.3	3.5	59.6*
O=C(CSc1nc2ccccc2s1)N1CCCCC1	-1.4	23.0	-63.9	25.9	26.2	.
Cc1cc(Cn2nnc3ccccc32)c(O)c(C(C)(C)C)c1	52.9*	31.9	16.0	-3.4	37.4	94.0*
Cn1cccc1CC(=O)NNC(=O)Nc1cccc(Cl)c1	7.9	5.1	22.3	-4.5	2.4	.
CN(c1ccccc1)S(=O)(=O)c1cc(C(=O)NCc2ccco2)ccc1Cl	-0.7	.	.	.	.	.
Cc1nn(S(=O)(=O)c2ccc(Cl)cc2)c(C)c1Sc1ccc([N+](=O)[O-])cc1	60.9*	.	.	.	.	41.5*
CCOC(=O)c1c(NC(=O)CSc2nnc(-c3ccccc3C)n2C)sc(C(C)=O)c1C	83.5*	28.5	-9.4	2.9	30.0	67.2*
CC1CCN(c2cc(C#N)c(C#N)cc2[N+](=O)[O-])CC1	2.1	13.9	8.0	2.9	-11.7	.
O=C(COC(=O)c1ccc(O)cc1)Nc1ccc2c(c1)OCCO2	0.0	-2.1	-43.6	3.3	5.9	.
CC(=O)Nc1ccc(-c2ccnc3c2CC(C)(C(=O)Nc2ccc(F)c(Cl)c2)O3)cc1 (configuration not stated)	-0.6	.	.	.	.	.
CC1=C(C(=O)N2CCOCC2)CC(CC(=O)NC2CCCC2)C(=O)N1CCCN1CCCC1=O (configuration not stated)	-0.4	.	.	.	.	.
Cc1cccc(/C=C2\Sc3ccc(C(=O)N4CCOCC4)cc3N(C)C2=O)c1	-1.9	17.3	12.2	-1.6	9.6	.
SMILES	MPTP inh	tim10-1 inh	Mdm2-MdmX inh	TIM10 inh	tim23-1 inh	Rh123 counter	others
CCOc1cc(C(=O)OCC(=O)Nc2ccc(SC(F)F)cc2)cc(OCC)c1OCC	50.1*	6.9	-16.0	12.2	7.5	61.1*
Cc1ccc2c(c1)nnn2C1CCN(S(=O)(=O)c2ccc(C(=O)N(C)C)cc2)CC1	2.5	0.9	-4.5	-3.5	16.7	.
Cc1cccc(C)c1NC(=O)C(C)NCc1cccs1 (configuration not stated)	0.3	.	.	.	.	.
CCOC(=O)CNCCC(=O)c1ccc(Br)cc1	55.2*	29.7	-26.0	11.9	24.7	-4.0	MPTP abs DR=i;MPTP cs DR=>80
Cc1ccccc1NC(=O)c1ccc(-c2ccc(Cl)cc2Cl)o1	1.5	37.7	26.8	16.4	32.4	.
COc1ccc(CNCCc2ccc(Cl)cc2)cc1OCc1ccccc1	86.0*	28.1	37.6	9.4	-6.6	84.0*
O=S(=O)(Nc1nc2ccccc2nc1Nc1ccc2c(c1)OCO2)c1ccccc1	40.7	16.9	4.8	9.0	11.1	.
CC(=O)Nc1c(Cl)cc2c(c1Cl)C(=O)c1ccccc1-2	0.4	.	.	.	.	.
O=C(c1cccs1)N1C[C@@H](n2cc(C3CC3)nn2)[C@H](O)C[C@@H]1c1ccccc1	-0.2	.	.	.	.	.
CCC(Oc1ccccc1)C(=O)Nc1nnc(S(=O)(=O)N2CCCC2)s1 (configuration not stated)	85.0*	21.6	0.1	6.8	30.4	20.4*
Cc1ccc(C)c(S(=O)(=O)Nc2ccccc2C(=O)Nc2cc(C)on2)c1	57.9*	33.7	15.3	29.1	34.2	69.8*
CC(C)(C)CN1CCNC[C@H]1Cc1cccc2ccccc12	55.1*	-18.6	28.6	8.7	-14.8	-9.4	MPTP abs DR=7.13*;MPTP cs DR=66.3*
Cc1nc2cc(NC(=O)Nc3ccc(Br)cc3)ccc2o1	81.6*	16.1	-178.2	10.3	7.8	83.4*
CCCCCCCCCCCC1N=C(N)NC(CCCO)=C1C(=O)OC (configuration not stated)	79.1*	.	.	.	.	2.4
Cc1ccc(S(=O)(=O)N2CCC(=O)N(CCOCc3ccc(C(F)(F)F)cc3)CC2)cc1	77.5*	20.4	15.7	2.5	-10.5	99.0*
COCC(=O)N1C[C@H]2CON(C)[C@H]2C[C@H]1c1ccc(N2CCCCC2)cc1	0.2	.	.	.	.	.
Cc1cc(NC2CCCCC2)nc(NCc2ccccc2)n1	85.8*	9.5	28.2	9.9	-22.1	110.9*
COc1ccc(NC(=O)C2(C)CCN2C2Cc3ccccc3C2)cc1OC (configuration not stated)	-0.9	.	.	.	.	.
O=c1c(Cc2ccccc2)c(O)c2cccc3c4c(n1c23)CCCC4	66.0*	23.4	7.4	21.8	20.9	79.6*
COc1ccc(NC(=O)CNC(=O)c2ccc([N+](=O)[O-])cc2)cc1	1.6	-11.4	-1.3	-16.9	-5.7	.
COC(=O)c1ccc(NC(=O)N2CCCC(C(=O)c3ccccc3OC)C2)cc1 (configuration not stated)	69.6*	31.4	6.2	4.1	20.9	75.4*
O=C(NCC(F)(F)F)c1cc2c(c(-c3cccc(-c4ccccc4F)c3)n1)[C@H](CCO)N(C(=O)CC1CC1)C2	-2.9	.	.	.	.	.
